PubChem BioAssay AID1159580 (chemical genetic matrix, 2015)
Several values for one entry are separate records, joined by “and”; a condition that tells them apart may be missing. Equal entries are not always repeated. The whole screen tested about 5,500 compounds, of which about 2,000 (36%) were called active. Inconclusive results (about 18%) are left out. No stated cut-off is given here; in the data, active means normalized growth mostly below about 0.91 (no sharp cut-off); inconclusive means no clear call, values can overlap the other calls; inactive means mostly above about 0.92. This is one part of the list.

Assay: chemical genetic growth profiling, strain panel (AID 1159580);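 further: tested at 20 µM; growth read once vehicle control cultures reached saturation at 30 °C; 1 = growth at the plate median or of vehicle wells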
Details: growth OD

Measured: normalized growth

CNCCCC12CCC(c3ccccc31)c1ccccc12
inactive: S. cerevisiae deletion strains, locus YJR075W, strain HOC1, stronger effect = lower value 0.991 and 0.989 | S. cerevisiae deletion strains, locus YKL009W, strain mrt4, stronger effect = lower value 0.978 | S. cerevisiae deletion strains, locus YKL068W, stronger effect = lower value 0.983 | S. cerevisiae deletion strains, locus YKL085W, strain MDH1 (second series), stronger effect = lower value 0.982 | S. cerevisiae deletion strains, locus YKL085W, strain MDH1, stronger effect = lower value 0.982 | S. cerevisiae deletion strains, locus YKL160W, strain elf1, stronger effect = lower value 0.968 | S. cerevisiae deletion strains, locus YKR001C, strain vps1, stronger effect = lower value 1.02 | S. cerevisiae deletion strains, locus YKR026C, strain gcn3, stronger effect = lower value 0.979 | S. cerevisiae deletion strains, locus YKR091W, strain srl3, stronger effect = lower value 0.973 | S. cerevisiae deletion strains, locus YLL001W, strain dnm1, stronger effect = lower value 1.01 | S. cerevisiae deletion strains, locus YLL026W, stronger effect = lower value 0.97 | S. cerevisiae deletion strains, locus YLL041C, strain sdh2, stronger effect = lower value 0.98 | S. cerevisiae deletion strains, locus YLR027C, strain aat2, stronger effect = lower value 0.964 | S. cerevisiae deletion strains, locus YLR039C, strain RIC1, stronger effect = lower value 1.29 | S. cerevisiae deletion strains, locus YLR058C, strain SHM2, stronger effect = lower value 0.984 | S. cerevisiae deletion strains, locus YLR102C, strain apc9, stronger effect = lower value 0.992 | S. cerevisiae deletion strains, locus YLR113W, strain HOG1, stronger effect = lower value 1.01 | S. cerevisiae deletion strains, locus YLR221C, strain rsa3, stronger effect = lower value 0.998 | S. cerevisiae deletion strains, locus YLR258W, strain gsy2, stronger effect = lower value 0.974 | S. cerevisiae deletion strains, locus YLR262C, strain YPT6 (second series), stronger effect = lower value 0.937 | S. cerevisiae deletion strains, locus YLR262C, strain YPT6, stronger effect = lower value 1.32 | S. cerevisiae deletion strains, locus YLR268W, strain sec22, stronger effect = lower value 0.975 | S. cerevisiae deletion strains, locus YLR320W, strain mms22, stronger effect = lower value 0.992 | S. cerevisiae deletion strains, locus YLR330W, strain CHS5, stronger effect = lower value 0.993 | S. cerevisiae deletion strains, locus YLR342W, strain FKS1 (second series), stronger effect = lower value 0.944 | S. cerevisiae deletion strains, locus YLR342W, strain FKS1, stronger effect = lower value 0.954 | S. cerevisiae deletion strains, locus YLR357W, strain rsc2, stronger effect = lower value 0.968 | S. cerevisiae deletion strains, locus YLR370C, strain arc18, stronger effect = lower value 0.98 | S. cerevisiae deletion strains, locus YLR371W, strain rom2, stronger effect = lower value 0.963 | S. cerevisiae deletion strains, locus YLR384C, strain iki3, stronger effect = lower value 0.989 | S. cerevisiae deletion strains, locus YLR418C, strain cdc73, stronger effect = lower value 0.857 | S. cerevisiae deletion strains, locus YML016C, strain PPZ1, stronger effect = lower value 0.986 | S. cerevisiae deletion strains, locus YML032C, strain rad52, stronger effect = lower value 0.963 | S. cerevisiae deletion strains, locus YML120C, strain ndi1, stronger effect = lower value 0.976 | S. cerevisiae deletion strains, locus YML124C, strain tub3, stronger effect = lower value 0.995 | S. cerevisiae deletion strains, locus YMR058W, strain fet3, stronger effect = lower value 0.952 | S. cerevisiae deletion strains, locus YMR078C, strain ctf18, stronger effect = lower value 0.984 | S. cerevisiae deletion strains, locus YMR125W, strain sto1, stronger effect = lower value 0.939 | S. cerevisiae deletion strains, locus YMR129W, stronger effect = lower value 0.979 | S. cerevisiae deletion strains, locus YMR205C, strain PFK2, stronger effect = lower value 0.999 | S. cerevisiae deletion strains, locus YMR223W, strain ubp8, stronger effect = lower value 0.951 | S. cerevisiae deletion strains, locus YMR231W, strain pep5, stronger effect = lower value 0.985 | S. cerevisiae deletion strains, locus YMR263W, strain SAP30, stronger effect = lower value 0.992 and 1 | S. cerevisiae deletion strains, locus YMR307W, strain GAS1, stronger effect = lower value 0.979 | S. cerevisiae deletion strains, locus YNL067W, strain RPL9B, stronger effect = lower value 1 | S. cerevisiae deletion strains, locus YNL071W, strain lat1, stronger effect = lower value 0.986 | S. cerevisiae deletion strains, locus YNL128W, strain TEP1, stronger effect = lower value 1.03 | S. cerevisiae deletion strains, locus YNL153C, strain GIM3, stronger effect = lower value 1 | S. cerevisiae deletion strains, locus YNL175C, strain NOP13, stronger effect = lower value 1.02 | S. cerevisiae deletion strains, locus YNL183C, strain NPR1, stronger effect = lower value 0.949 | S. cerevisiae deletion strains, locus YNL197C, strain WHI3, stronger effect = lower value 1.03 | S. cerevisiae deletion strains, locus YNL209W, strain ssb2, stronger effect = lower value 0.967 | S. cerevisiae deletion strains, locus YNL224C, strain SQS1, stronger effect = lower value 1.01 | S. cerevisiae deletion strains, locus YNL233W, strain BNI4, stronger effect = lower value 0.954 | S. cerevisiae deletion strains, locus YNL248C, strain rpa49, stronger effect = lower value 0.932 | S. cerevisiae deletion strains, locus YNL250W, strain rad50, stronger effect = lower value 0.982 | S. cerevisiae deletion strains, locus YNL271C, strain bni1, stronger effect = lower value 0.993 | S. cerevisiae deletion strains, locus YNL298W, strain CLA4, stronger effect = lower value 0.967 | S. cerevisiae deletion strains, locus YNL307C, strain MCK1, stronger effect = lower value 0.978 | S. cerevisiae deletion strains, locus YNL322C, strain KRE1 (second series), stronger effect = lower value 0.976 | S. cerevisiae deletion strains, locus YNR049C, strain mso1, stronger effect = lower value 0.971 | S. cerevisiae deletion strains, locus YNR052C, strain pop2, stronger effect = lower value 0.962 | S. cerevisiae deletion strains, locus YOL012C, strain htz1 0.584 | S. cerevisiae deletion strains, locus YOL147C, strain pex11, stronger effect = lower value 0.987 | S. cerevisiae deletion strains, locus YOR001W, strain rrp6, stronger effect = lower value 0.992 | S. cerevisiae deletion strains, locus YOR061W, strain CKA2, stronger effect = lower value 0.991 | S. cerevisiae deletion strains, locus YOR069W, strain VPS5, stronger effect = lower value 0.993 | S. cerevisiae deletion strains, locus YOR070C, strain gyp1, stronger effect = lower value 0.983 | S. cerevisiae deletion strains, locus YOR080W, strain dia2, stronger effect = lower value 0.951 | S. cerevisiae deletion strains, locus YOR083W, strain WHI5 (second series), stronger effect = lower value 0.999 | S. cerevisiae deletion strains, locus YOR083W, strain WHI5, stronger effect = lower value 0.913 | S. cerevisiae deletion strains, locus YOR106W, strain vam3, stronger effect = lower value 0.95 | S. cerevisiae deletion strains, locus YOR136W, strain idh2, stronger effect = lower value 0.99 | S. cerevisiae deletion strains, locus YOR144C, strain elg1, stronger effect = lower value 0.997 | S. cerevisiae deletion strains, locus YOR184W, strain ser1, stronger effect = lower value 1.02 | S. cerevisiae deletion strains, locus YOR231W, strain MKK1, stronger effect = lower value 1.02 | S. cerevisiae deletion strains, locus YOR265W, strain rbl2, stronger effect = lower value 0.983 | S. cerevisiae deletion strains, locus YOR270C, strain vph1, stronger effect = lower value 0.927 | S. cerevisiae deletion strains, locus YOR290C, strain snf2, stronger effect = lower value 0.94 | S. cerevisiae deletion strains, locus YOR316C, strain cot1, stronger effect = lower value 0.991 | S. cerevisiae deletion strains, locus YPL051W, strain arl3, stronger effect = lower value 0.938 | S. cerevisiae deletion strains, locus YPL055C, strain LGE1, stronger effect = lower value 0.982 | S. cerevisiae deletion strains, locus YPL078C, strain atp4, stronger effect = lower value 0.967 | S. cerevisiae deletion strains, locus YPL106C, strain sse1, stronger effect = lower value 0.975 | S. cerevisiae deletion strains, locus YPL240C, strain hsp82, stronger effect = lower value 0.984 | S. cerevisiae deletion strains, locus YPL241C, strain CIN2, stronger effect = lower value 0.991 and 0.996 | S. cerevisiae deletion strains, locus YPL256C, strain CLN2, stronger effect = lower value 0.995 | S. cerevisiae deletion strains, locus YPR119W, strain clb2, stronger effect = lower value 0.992 | S. cerevisiae deletion strains, locus YPR141C, strain kar3, stronger effect = lower value 0.979 | S. cerevisiae deletion strains, locus YPR163C, strain tif3, stronger effect = lower value 0.994 | S. cerevisiae deletion strains, locus YPR167C, strain met16, stronger effect = lower value 0.996 | S. cerevisiae deletion strains, strain wtn01, stronger effect = lower value 0.964 | S. cerevisiae strains, strain wild type, stronger effect = lower value 0.993
